Reference: PubChem BioAssay (NCI)
The panel holds about 79,000 compounds, 15% with a hit somewhere; the sample as a whole holds those more often. Values without a mark were called inactive. The source made the active and inactive calls. Cut-off read from the data, not from the text of the source: active = growth inhibition above about 70%; inactive = the rest.

Experiments:
[1] = NCI Yeast Anticancer Drug Screen. Data for the mec2-1 strain (AID 157); details: S. cerevisiae mec2-1 strain, stronger effect = higher value
Procedure, shortened: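 Using mec2-1 yeast: add compound, measure growth, express inhibition versus vehicle-treated cultures.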

[2] = NCI Yeast Anticancer Drug Screen. Data for the rad14 strain (AID 159);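 note: 0% = growth of vehicle-treated control cultures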; details: S. cerevisiae rad14 strain growth inhibition, stronger effect = higher value
Procedure, shortened: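 A mutant yeast strain defective in DNA damage repair is treated with compound; inhibition of its growth is scored against untreated, vehicle-exposed cultures.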

[3] = NCI Yeast Anticancer Drug Screen. Data for the sgs1 mgt1 strain (AID 161);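 note: 0% = growth of cultures given vehicle only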; details: S. cerevisiae sgs1 mgt1 strain, stronger effect = higher value
Procedure, shortened: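 Yeast cells carrying a defined DNA-repair defect were exposed to test compounds. Growth inhibition was measured relative to vehicle-treated controls.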

[4] = NCI Yeast Anticancer Drug Screen. Data for the CLN2oe strain (AID 163);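 note: 0% = growth of vehicle-only control cultures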; details: S. cerevisiae CLN2oe strain, stronger effect = higher value
Procedure, shortened: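 Whole-cell yeast growth assay. A strain engineered for altered cell-cycle control received compound, and inhibition relative to vehicle-treated cultures was recorded.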

[5] = NCI Yeast Anticancer Drug Screen. Data for the cln2 rad14 strain (AID 165);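 note: 0% = growth equal to vehicle treated cultures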; details: S. cerevisiae cln2 rad14 strain, stronger effect = higher value
Procedure, shortened: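 Yeast strain cln2 rad14, bearing defects in cell cycle control and DNA repair, serves as the test system; values reflect growth inhibition compared with vehicle.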

[6] = NCI Yeast Anticancer Drug Screen. Data for the bub3 strain (AID 167); details: S. cerevisiae bub3 mutant strain, stronger effect = higher value
Procedure, shortened: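 Steps: expose the mutant yeast strain to compound; grow alongside vehicle-treated cultures; measure growth; express inhibition against the vehicle cultures.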

[7] = NCI Yeast Anticancer Drug Screen. Data for the wt2 strain (AID 169);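 note: 0% = growth of vehicle-treated yeast cultures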; details: S. cerevisiae wt2 strain growth inhibition, stronger effect = higher value
Procedure, shortened: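 Treated yeast vs. vehicle-treated yeast: growth inhibition determined.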

[8] = NCI Yeast Anticancer Drug Screen. Data for the mlh1 strain (AID 171);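 note: 0% = growth of vehicle-treated control cultures of the same strain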; details: S. cerevisiae mlh1 strain growth inhibition, stronger effect = higher value
Procedure, shortened: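 A yeast strain with a defined genetic lesion serves as the test organism. Cultures receive compound or vehicle, and growth is measured.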

[9] = NCI Yeast Anticancer Drug Screen. Data for the sgs1 strain (AID 173);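 note: 0% = growth of vehicle-only control cultures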; details: S. cerevisiae sgs1 mutant, stronger effect = higher value
Procedure, shortened: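 A genetically defined yeast mutant is incubated with the test compound, and its growth is compared to that of the same strain given vehicle.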

[10] = NCI Yeast Anticancer Drug Screen. Data for the mlh1 rad18 strain (AID 175); details: S. cerevisiae mlh1 rad18 strain growth inhibition, stronger effect = higher value
Procedure, shortened: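 Steps: expose repair-defective yeast to compound; measure growth; express inhibition against vehicle-treated controls.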

[11] = NCI Yeast Anticancer Drug Screen. Data for the rad18 strain (AID 177); details: S. cerevisiae rad18 mutant growth inhibition, stronger effect = higher value
Procedure, shortened: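 Measured value is growth inhibition of a yeast strain bearing a DNA repair alteration, referenced to vehicle-treated cells.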

[12] = NCI Yeast Anticancer Drug Screen. Data for the wt1 strain (AID 149);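 note: 0% = growth of vehicle-treated wt1 cultures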; details: S. cerevisiae wt1 strain (SPY 50644) growth inhibition, stronger effect = higher value
Procedure, shortened: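 Compounds are added to wt1 yeast cultures. Growth is then measured. Inhibition is expressed relative to vehicle-treated controls.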

[13] = NCI Yeast Anticancer Drug Screen. Data for the rad50EPP+ strain (AID 151);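 note: 0% = growth of vehicle-treated control cultures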; details: S. cerevisiae rad50 mutant strain, stronger effect = higher value
Procedure, shortened: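 Read-out is yeast growth inhibition relative to vehicle; cells used were the rad50EPP+ strain.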

[14] = NCI Yeast Anticancer Drug Screen. Data for the mgt1 strain (AID 153); details: S. cerevisiae mgt1 mutant growth inhibition, stronger effect = higher value
Procedure, shortened: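 Measured: inhibition of mgt1 yeast growth by compound, normalized to vehicle-treated cultures.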

[15] = NCI Yeast Anticancer Drug Screen. Data for the rad50 strain (AID 155);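 note: 0% = growth of vehicle-only cultures of the same strain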; details: S. cerevisiae rad50 strain growth inhibition, stronger effect = higher value
Procedure, shortened: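 Inhibition values express reduced yeast growth in compound-treated cultures relative to vehicle-treated controls.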

[16] = at 5.0 µM (retest, dose inferred, filed as 0.5)
[17] = at 50.0 µM (retest, dose inferred, filed as 5.0)

CC(C)c1cc(C(C)C)c(O)c(C([O-])[O-])c1.CC(C)c1cc(C(C)C)c(O)c(C([O-])[O-])c1.CC(C)c1cc(C(C)C)c(O)c(C([OH2+])[OH2+])c1.CC(C)c1cc(C(C)C)c(O)c(C([OH2+])[OH2+])c1.[Cu+2].[Cu+2].[OH3+].[OH3+]
growth inhibition ([1]; at 100.0 µM): 76% (active) | growth inhibition ([2]; at 1.2 µM): 5% | growth inhibition ([2]; at 3.7 µM): 14% | growth inhibition ([2]; at 11.0 µM): 29% | growth inhibition ([2]; at 33.0 µM): 64% | growth inhibition ([2]; at 100.0 µM): 93% (active) | growth inhibition [3, 16]: -9% | growth inhibition [3, 17]: 40% | growth inhibition ([3]; at 50.0 µM): 43% | growth inhibition ([4]; at 1.2 µM): 3% | growth inhibition ([4]; at 3.7 µM): 9% | growth inhibition ([4]; at 11.0 µM): 34% | growth inhibition ([4]; at 33.0 µM): 58% | growth inhibition ([4]; at 100.0 µM): 83% (active) | growth inhibition [5, 16]: 3% | growth inhibition [5, 17]: 12% | growth inhibition ([5]; at 50.0 µM): 53.2% | growth inhibition ([6]; at 1.2 µM): 1% | growth inhibition ([6]; at 3.7 µM): 9% | growth inhibition [6, 16]: 4% | growth inhibition ([6]; at 11.0 µM): 19% | growth inhibition ([6]; at 33.0 µM): 47% | growth inhibition [6, 17]: 1% | growth inhibition ([6]; at 50.0 µM): 96.7% (active) | growth inhibition ([6]; at 100.0 µM): 70% (active) | growth inhibition ([7]; at 1.2 µM): -4% | growth inhibition ([7]; at 3.7 µM): -2% | growth inhibition ([7]; at 11.0 µM): 32% | growth inhibition ([7]; at 33.0 µM): 70% (active) | growth inhibition ([7]; at 100.0 µM): 93% (active) | growth inhibition ([8]; at 1.2 µM): 2% | growth inhibition ([8]; at 3.7 µM): 15% | growth inhibition ([8]; at 11.0 µM): 29% | growth inhibition ([8]; at 33.0 µM): 60% | growth inhibition ([8]; at 100.0 µM): 93% (active) | growth inhibition ([9]; at 1.2 µM): -11% | growth inhibition ([9]; at 3.7 µM): -19% | growth inhibition ([9]; at 11.0 µM): 27% | growth inhibition ([9]; at 33.0 µM): 78% (active) | growth inhibition ([9]; at 100.0 µM): 93% (active) | growth inhibition [10, 16]: -12% | growth inhibition [10, 17]: 59% | growth inhibition ([10]; at 50.0 µM): 38.2% | growth inhibition ([11]; at 1.2 µM): 2% | growth inhibition ([11]; at 3.7 µM): 10% | growth inhibition ([11]; at 11.0 µM): 34% | growth inhibition ([11]; at 33.0 µM): 57% | growth inhibition ([11]; at 100.0 µM): 87% (active)

FC(F)(F)c1cc(NC(=S)N2c3ccccc3-n3cccc3C2c2cccnc2)cc(C(F)(F)F)c1 (stereo unspecified)
growth inhibition ([12]; at 1.2 µM): 2% | growth inhibition ([12]; at 3.7 µM): -5% | growth inhibition ([12]; at 11.0 µM): -4% | growth inhibition ([12]; at 33.0 µM): -6% | growth inhibition ([12]; at 100.0 µM): -9% | growth inhibition ([13]; at 1.2 µM): 1% | growth inhibition ([13]; at 3.7 µM): 6% | growth inhibition ([13]; at 11.0 µM): 18% | growth inhibition ([13]; at 33.0 µM): 42% | growth inhibition ([13]; at 100.0 µM): 57% | growth inhibition ([14]; at 1.2 µM): -10% | growth inhibition ([14]; at 3.7 µM): -5% | growth inhibition ([14]; at 11.0 µM): -17% | growth inhibition ([14]; at 33.0 µM): -36% | growth inhibition ([14]; at 100.0 µM): -17% | growth inhibition ([15]; at 1.2 µM): -13% | growth inhibition ([15]; at 3.7 µM): -3% | growth inhibition [15, 16]: 10% | growth inhibition ([15]; at 11.0 µM): 9% | growth inhibition ([15]; at 33.0 µM): 3% | growth inhibition [15, 17]: 57% | growth inhibition ([15]; at 50.0 µM): 74.7% (active) | growth inhibition ([15]; at 100.0 µM): 2% | growth inhibition ([1]; at 1.2 µM): -5% | growth inhibition ([1]; at 3.7 µM): -4% | growth inhibition [1, 16]: -6% | growth inhibition ([1]; at 11.0 µM): -2% | growth inhibition ([1]; at 33.0 µM): -1% | growth inhibition [1, 17]: 51% | growth inhibition ([1]; at 50.0 µM): 47.1% | growth inhibition ([1]; at 100.0 µM): -1% | growth inhibition ([2]; at 1.2 µM): 2% | growth inhibition ([2]; at 3.7 µM): 0% | growth inhibition ([2]; at 11.0 µM): -1% | growth inhibition ([2]; at 33.0 µM): -3% | growth inhibition ([2]; at 100.0 µM): -5% | growth inhibition [3, 16]: -3% | growth inhibition [3, 17]: 69% | growth inhibition ([3]; at 50.0 µM): 44.5% | growth inhibition ([4]; at 1.2 µM): -3% | growth inhibition ([4]; at 3.7 µM): -2% | growth inhibition ([4]; at 11.0 µM): 2% | growth inhibition ([4]; at 33.0 µM): -1% | growth inhibition ([4]; at 100.0 µM): -5% | growth inhibition [5, 16]: -10% | growth inhibition [5, 17]: 21% | growth inhibition ([5]; at 50.0 µM): 43.6% | growth inhibition ([6]; at 1.2 µM): -1% | growth inhibition ([6]; at 3.7 µM): -5% | growth inhibition [6, 16]: -3% | growth inhibition ([6]; at 11.0 µM): -5% | growth inhibition ([6]; at 33.0 µM): -4% | growth inhibition [6, 17]: 45% | growth inhibition ([6]; at 50.0 µM): 26.4% | growth inhibition ([6]; at 100.0 µM): -9% | growth inhibition ([8]; at 1.2 µM): -2% | growth inhibition ([8]; at 3.7 µM): -1% | growth inhibition ([8]; at 11.0 µM): -4% | growth inhibition ([8]; at 33.0 µM): -4% | growth inhibition ([8]; at 100.0 µM): 6% | growth inhibition ([9]; at 1.2 µM): -8% | growth inhibition ([9]; at 3.7 µM): -3% | growth inhibition ([9]; at 11.0 µM): -2% | growth inhibition ([9]; at 33.0 µM): -2% | growth inhibition ([9]; at 100.0 µM): 1% | growth inhibition [10, 16]: -7% | growth inhibition [10, 17]: 69% | growth inhibition ([10]; at 50.0 µM): 70.7% (active) | growth inhibition ([11]; at 1.2 µM): -1% | growth inhibition ([11]; at 3.7 µM): -6% | growth inhibition ([11]; at 11.0 µM): 0% | growth inhibition ([11]; at 33.0 µM): -2% | growth inhibition ([11]; at 100.0 µM): -2%
